Measurements published in PubChem BioAssay (Tox21).
Records with an inconclusive call do not appear. Activity calls are given as the source filed them. Unless noted, calls follow the shape of the dose curve; as a rule, active = well fitted curve in the direction sought with a large enough effect in the repeat runs; inconclusive = weak or mixed curves; inactive = no such curve, though single readings can be large; an effect the other way counts as inactive or inconclusive.

Experiments:
[1] = qHTS assay for small molecules that induce genotoxicity in human embryonic kidney cells expressing luciferase-tagged ATAD5 (AID 651632); also: nearly all actives have a fitted effect of over 15% in size
In short: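 Reporter cells (HEK293T) express luciferase-tagged ATAD5, a protein that accumulates after DNA damage. Treat 16 hr at 37C/5% CO2, add Amplite, wait 30 min at RT, and read luminescence.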

[2] = qHTS assay for small molecules that induce genotoxicity in human embryonic kidney cells expressing luciferase-tagged ATAD5 - cell viability (AID 651634; calls by dose curve; also: nearly all actives have a fitted effect of over 25% in size)
In short: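 Seeding of 2,000 HEK293T ATAD5-luciferase cells per well preceded pin-tool compound transfer. Plates sat 15.5 hr at 37C under 5% CO2, then fluorescence was read after 30 min with CellTiter-Fluor.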

[3] = qHTS assay for small molecule disruptors of the mitochondrial membrane potential - cell viability (AID 720634; calls by dose curve;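 also: human HepG2 liver cancer cells; series mostly up to about 83 µM; nearly all actives have a fitted effect of over 20% in size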)
In short: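 Measuring cytotoxicity alongside mitochondrial potential, the screen quantified ATP by luminescence in HepG2 cells after 1 hr compound incubation and a 30 min room-temperature CellTiter-Glo step.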

[4] = qHTS assay for small molecule disruptors of the mitochondrial membrane potential (AID 720635)
In short: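 Mitochondrial membrane potential tracked with Mito-MPS dye, red aggregates (ex 540/em 590 nm) against green monomers (ex 490/em 535 nm). Compound treatment 1 hr at 37C, dye 30 min in HepG2.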

[5] = qHTS assay to test for compound auto fluorescence at 590 nm (red) in HepG2 cells (AID 720674)
In short: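 We screened compounds on adherent HepG2 cells, incubating them for an hour at 37 C in 5% CO2 before reading emission at 590 nm under 540 nm excitation; values reflect equivalence to Rose Bengal sodium fluorescence.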

[6] = qHTS assay to test for compound auto fluorescence at 535 nm (green) in HepG2 cells (AID 720675)
[7] = qHTS assay to test for compound auto fluorescence at 460 nm (blue) in HEK293 cells (AID 720678)
In short: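 Auto fluorescence in the blue band was quantified as triamterene equivalency. HEK293 cells were seeded at 2,000/well, dosed after a 4-5 hr attachment, and kept overnight at 37C before the 405/460 nm reading.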

[8] = qHTS assay to test for compound auto fluorescence at 590 nm (red) in HEK293 cells (AID 720679)
In short: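 Autofluorescence equivalency to Rose Bengal sodium, 540/590nm, in HEK293 cells exposed overnight to 23 nL compound per well.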

[9] = qHTS assay to test for compound auto fluorescence at 535 nm (green) in HEK293 cells (AID 720680)
[10] = qHTS assay to test for compound auto fluorescence at 460 nm (blue) in HEK293 cell free culture (AID 720681)
In short: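 Blue fluorescence (Ex 405/Em 460 nm, triamterene-equivalent) was read immediately after pin transfer of compound or DMSO into medium (DMEM, 10% FBS) without cells.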

[11] = qHTS assay to test for compound auto fluorescence at 535 nm (green) in HEK293 cell free culture (AID 720682)
In short: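 Using fluorescein as calibrant, autofluorescence was quantified at 485/535 nm in cell-free DMEM containing 10% FBS after pintool addition of compound or vehicle.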

[12] = qHTS assay to test for compound auto fluorescence at 590 nm (red) in HEK293 cell free culture (AID 720683)
In short: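 Red-channel autofluorescence of compounds in culture medium (DMEM, 10% FBS), no cells, measured at 540/590 nm. Rose Bengal sodium is the reference fluorophore for equivalence.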

[13] = qHTS assay to test for compound auto fluorescence at 590 nm (red) in HepG2 cell free culture (AID 720684)
In short: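 Steps: dispense MEM/10% FBS medium, no cells; pin compound or DMSO vehicle; read red channel, Ex/Em 540/590 nm. Output given as Rose Bengal sodium equivalents.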

[14] = qHTS assay to test for compound auto fluorescence at 460 nm (blue) in HepG2 cell free culture (AID 720685)
In short: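 Compound (23 nL) or DMSO pinned into cell-free MEM with 10% FBS; blue fluorescence read at 405/460 nm excitation/emission, expressed as auto-fluorescence equivalency to triamterene.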

[15] = qHTS assay to test for compound auto fluorescence at 460 nm (blue) in HepG2 cells (AID 720687)
In short: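 Blue-channel autofluorescence (Ex/Em 405/460 nm, triamterene-equivalent) was measured after 1 hr compound exposure at 37 C, 5% CO2. Cells were HepG2, plated overnight at 37 C in MEM plus 10% FBS.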

[16] = target: Glucocorticoid receptor (Homo sapiens) (UniProt P04150); experiment: qHTS assay to identify small molecule agonists of the glucocorticoid receptor (GR) signaling pathway (AID 720691; active = well fitted activation curve with a large enough effect in the signal ratio in the repeat runs, not every such curve was filed as active; the % refers to the signal ratio)
Glucocorticoid receptor (Homo sapiens), sequence (P04150 whole entry, looked up): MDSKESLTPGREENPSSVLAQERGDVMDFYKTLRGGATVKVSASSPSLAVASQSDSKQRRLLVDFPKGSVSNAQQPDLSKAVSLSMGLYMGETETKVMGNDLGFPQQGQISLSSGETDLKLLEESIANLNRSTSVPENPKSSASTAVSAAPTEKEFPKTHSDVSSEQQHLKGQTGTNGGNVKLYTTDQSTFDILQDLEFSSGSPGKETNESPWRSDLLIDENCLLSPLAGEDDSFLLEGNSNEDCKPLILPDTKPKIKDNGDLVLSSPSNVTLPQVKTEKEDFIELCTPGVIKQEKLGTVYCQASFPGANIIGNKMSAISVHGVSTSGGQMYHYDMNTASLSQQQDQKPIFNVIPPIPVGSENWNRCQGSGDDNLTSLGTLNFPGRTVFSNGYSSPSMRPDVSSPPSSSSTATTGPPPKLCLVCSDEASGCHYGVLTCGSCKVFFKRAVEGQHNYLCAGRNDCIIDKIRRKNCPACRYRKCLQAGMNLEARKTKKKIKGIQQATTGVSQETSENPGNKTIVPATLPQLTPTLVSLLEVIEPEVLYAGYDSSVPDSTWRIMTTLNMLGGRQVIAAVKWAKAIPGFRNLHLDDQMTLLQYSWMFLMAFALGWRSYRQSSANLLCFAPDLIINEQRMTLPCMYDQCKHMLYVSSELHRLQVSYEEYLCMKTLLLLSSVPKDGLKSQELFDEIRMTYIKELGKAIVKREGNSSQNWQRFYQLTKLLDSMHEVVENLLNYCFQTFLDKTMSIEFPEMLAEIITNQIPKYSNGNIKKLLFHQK
In short: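 Reporter read-out: fluorescence intensity following 2 h room-temperature LiveBLAzer B/G FRET substrate loading. Prior step: GR-bla HeLa cells held 4 h, then treated 18 h at 37 C.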

[17] = target: Glucocorticoid receptor (Homo sapiens) (UniProt P04150); experiment: qHTS assay to identify small molecule antagonists of the glucocorticoid receptor (GR) signaling pathway (AID 720692; active = well fitted inhibition curve with a large enough effect in the signal ratio in the repeat runs, not every such curve was filed as active; the % refers to the signal ratio)
In short: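 Dexamethasone (5 nM final) stimulated a stably integrated GRE-beta-lactamase reporter in HeLa cells during 18 h co-incubation with compounds; signal was quantified as fluorescence intensity of B/G FRET substrate after 2 h.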

[18] = qHTS assay for small molecule agonists of the p53 signaling pathway - cell viability (AID 651633; calls by dose curve;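 also: p53RE-bla HCT reporter cells with a stable beta-lactamase p53 reporter; series mostly up to about 83 µM; nearly all actives have a fitted effect of over 30% in size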)
In short: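 Viability counter-read: CellTiter-Glo luminescence (30 min, room temperature) in the same p53RE-bla plates. These plates had been exposed to compounds for 16 h at 37 C.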

[19] = qHTS assay to test for compound auto fluorescence at 535 nm (green) in HepG2 cell free culture (AID 720686)

Measured: Potency

N=C(N)N1CCc2ccccc2C1
not listed: [18] | [19]
inactive: all other assays above

NNC(=O)CCCCC(=O)NN
not listed: [1] | [3] | [4] | [5] | [10] | [15] | [16]
inactive: all other assays above

Cc1ccccc1OCC(=O)O
not listed: [3] | [4] | [15] | [19]
inactive: all other assays above

C[C@H]1COc2c(C3(N)CC3)c(F)cc3c(=O)c(C(=O)O)cn1c23
not listed: [3] | [5] | [19]
inactive: all other assays above

C[Si](C)(C)O[Si](O)(O)O
not listed: [1] | [4]
inactive: all other assays above

CC/C=C/CCCCCCCCCCOC(C)=O
not listed: [1] | [4] | [5] | [15] | [16] | [18]
inactive: all other assays above

CCN1CCN(C(=O)N[C@@H](C(=O)N[C@@H]2C(=O)N3[C@@H]2SC(C)(C)[C@H]3C(=O)O)c2ccccc2)C(=O)C1=O
not listed: [3] | [5] | [15] | [16] | [17]
inactive: all other assays above

CC/C=C\CCCCCCCCCCOC(C)=O
not listed: [9] | [15] | [16] | [18]
inactive: all other assays above

CCCCCC(CC)OC(=O)CCCOc1ccc(Cl)cc1Cl (configuration not stated)
not listed: [1] | [4] | [10] | [19]
inactive: all other assays above

CCCCN1C(=O)c2ccccc2C1=O
not listed: [3] | [4]
inactive: all other assays above

CCCCNCC
not listed: [3] | [4] | [19]
inactive: all other assays above

CC(=O)Nc1ccc(OCCOCCOc2ccc(NC(C)=O)cc2)cc1
not listed: [1] | [17]
inactive: all other assays above

CN(C)c1ccncc1
not listed: [1] | [2] | [16] | [17]
inactive: all other assays above

CCOc1ccccc1OCCN[C@H](C)Cc1ccc(OC)c(S(N)(=O)=O)c1
not listed: [3] | [4] | [15] | [16] | [17] | [19]
inactive: all other assays above

N#Cc1ccccc1C#N
not listed: [1] | [16] | [17] | [19]
inactive: all other assays above

CC1=C(O)C(=O)CO1
not listed: [4] | [5] | [16] | [17] | [18]
inactive: all other assays above

Cc1ccc(Br)cc1
not listed: [4] | [9] | [15]
inactive: all other assays above

O=C(CCBr)N1CCN(C(=O)CCBr)CC1
not listed: [3] | [4]
inactive: all other assays above

C=CCON/C(CCC)=C1\C(=O)CC(C)(C)C(C(=O)OC)=C1O
not listed: [4] | [5]
inactive: all other assays above

BrCCOc1ccccc1
not listed: [4] | [5] | [10] | [15]
inactive: all other assays above

C=CCCCCCCCCOC(C)=O
not listed: [4] | [9] | [10] | [17] | [19]
inactive: all other assays above

CCC(=O)OCCOc1ccccc1
not listed: [1] | [3] | [4] | [16] | [17]
inactive: all other assays above

N#CC1(N)CCCCC1
not listed: [4] | [5] | [17]
inactive: all other assays above

CC[C@@]1(c2ccccc2)NC(=O)N(C)C1=O
not listed: [4] | [9] | [10] | [16] | [17]
inactive: all other assays above

CC(C)(C)C(=O)CCc1ccc(Cl)cc1
not listed: [1] | [5] | [16] | [17]
inactive: all other assays above

CCC(C)c1nccnc1OC (configuration not stated)
not listed: [4] | [5]
inactive: all other assays above

NC(=O)CC[C@@H](N)C(=O)O
not listed: [1] | [16] | [17] | [19]
inactive: all other assays above

C=CC(=O)OCCOCCOCC
not listed: [4] | [5] | [17]
inactive: all other assays above

COC(=O)N/N=C/c1c[n+]([O-])c2ccccc2[n+]1[O-]
not listed: [3] | [5] | [16] | [17]
inactive: all other assays above

CNC(C)=O
not listed: [4] | [16] | [18] | [19]
inactive: all other assays above

CC(C)(O)c1ccc(C(C)(C)O)cc1
not listed: [3] | [4] | [5] | [17]
inactive: all other assays above
